Measurements reported in PubChem BioAssay (NCATS).
Inconclusive results are not listed. The source made the active and inactive calls. The call rests on the fitted dose curve; in most records, active means well fitted inhibition curve with a large enough effect; inconclusive means small, poorly fitted or top-dose-only effect; inactive means flat fitted curve, though single readings scatter. Numbered stars: 1 amine (or outer) side, 2 acyl side, 3 side chain; on linkers, the order of the positions; unused ones are H or OH. Bridge positions count the residues as written; N and C are the ends. Square brackets hold non-standard residues; d marks the D form. Peptide text beside a SMILES is read from it. * marks the point of attachment. ξ: configuration not given here. ΔAla(Z-3-ureido) = NC(=O)N/C=C(\N)C(=O)O; X1 = NC1=NCCC(C(N[*:1])C(=O)[*:2])N1; ξβ3hOrn = NCCCC(N)CC(=O)*; Dap = NC[CH](N)C(=O)O

Assays:
Experiment in all cases: qHTS profiling for inhibitors of Plasmodium falciparum proliferation (AID 504749); further: nearly all actives have a fitted effect of over 60% in size
Details in all cases: P. falciparum in erythrocytes, SYBR Green DNA, 72 h; series mostly up to 28.7 µM
7G8 = system: 7G8
How it was run: (§1)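 Infected RBCs, 0.3% parasitemia/2.5% Hct final; cpd 72 h, 37 C, 5% CO2; lysis buffer with saponin/triton/SYBR Green I, o/n RT dark; FI 485/535; norm. to artemisinin (0.29 uM) and DMSO.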

AA1029 = system: AA1029
How it was run: as §1

C2A = system: C2A
How it was run: as §1

CP192 = system: CP192
How it was run: as §1

CP194 = system: CP194
How it was run: as §1

CP203 = system: CP203
How it was run: as §1

CP217 = system: CP217
How it was run: as §1

CP237 = system: CP237
How it was run: as §1

CP266 = system: CP266
How it was run: as §1

CP268 = system: CP268
How it was run: as §1

CP269 = system: CP269
How it was run: as §1

CP291 = system: CP291
How it was run: as §1

CP315 = system: CP315
How it was run: as §1

CP329 = system: CP329
How it was run: as §1

DIV30 = system: DIV30
How it was run: as §1

HB3 = system: HB3
How it was run: as §1

JCK = system: JCK
How it was run: as §1

P94_40 = system: P94_40
How it was run: as §1

PC26 = system: PC26
How it was run: as §1

TAB109 = system: TAB109
How it was run: as §1

Measured: Potency

CNCC(=O)NC(CCCN=C(N)N)C(=O)NC(C(=O)NC(Cc1ccc(O)cc1)C(=O)NC(C(=O)NC(Cc1cnc[nH]1)C(=O)N1CCCC1C(=O)NC(C)C(=O)O)C(C)C)C(C)C (configuration not stated)
inactive: all assays above

CC(N)C(=O)NCC(=O)NC1CSSCC(C(=O)O)NC(=O)C(CO)NC(=O)C(C(C)O)NC(=O)C(Cc2ccccc2)NC(=O)C(C(C)O)NC(=O)C(CCCCN)NC(=O)C(Cc2c[nH]c3ccccc23)NC(=O)C(Cc2ccccc2)NC(=O)C(Cc2ccccc2)NC(=O)C(CC(N)=O)NC(=O)C(CCCCN)NC1=O (configuration not stated)
inactive: all assays above

CC(C)C[C@H](NC(=O)[C@@H](Cc1c[nH]c2ccccc12)NC(=O)[C@@H](Cc1ccc(O)cc1)NC(=O)[C@@H](CO)NC(=O)[C@@H](Cc1c[nH]c2ccccc12)NC(=O)C(Cc1cnc[nH]1)NC(=O)C1CCC(=O)N1)C(=O)N[C@@H](CCCN=C(N)N)C(=O)N1CCC[C@@H]1C(=O)NCC(N)=O (some centres not stated)
inactive: all assays above

CC(=O)OCC(=O)[C@@]1(O)CCC2C3CCC4=CC(=O)CC[C@]4(C)C3=CC[C@@]21C (some centres not stated)
inactive: all assays above

O=C1/C(=C\c2cccs2)CCC/C1=C/c1cccs1
not listed: 7G8
inactive: all other assays above

CC1(C)C(/C=C/C=C/C=C/C=C2\N(CCCCS(=O)(=O)O)c3ccc4ccccc4c3C2(C)C)=[N+](CCCCS(=O)(=O)[O-])c2ccc3ccccc3c21
not listed: CP217
inactive: all other assays above

Cn1cc(O)nc1NC(=O)Nc1cccc(Cl)c1
not listed: CP329
inactive: all other assays above

CC(C)C(NC(=O)C(CC(=O)O)NC(=O)C(CCCCN)NC(=O)C(N)CCCN=C(N)N)C(=O)NC(Cc1ccc(O)cc1)C(=O)O (configuration not stated) (H-RKDVY-OH; configuration not given here)
inactive: all assays above

NCCCC(N)CC(=O)NCC1NC(=O)C(CO)NC(=O)C(N)CNC(=O)C(C2CCN=C(N)N2)NC(=O)/C(=C/NC(N)=O)NC1=O (stereo not drawn) (H-[Dap]S[Dap](ξβ3hOrn)[ΔAla(Z-3-ureido)][X1]; lactam 1-C; configuration not given here)
inactive: all assays above

CC(C)CC(NC(=O)C(COC(C)(C)C)NC(=O)C(Cc1ccc(O)cc1)NC(=O)C(CO)NC(=O)C(Cc1c[nH]c2ccccc12)NC(=O)C(Cc1cnc[nH]1)NC(=O)C1CCC(=O)N1)C(=O)NC(CCCN=C(N)N)C(=O)N1CCCC1C(=O)NNC(N)=O (configuration not stated)
inactive: all assays above
